# High-throughput results as filed in PubChem BioAssay.
# The list is not random: actives were taken first. Their share in the collection is about 6.5%.
# FMDV antiviral: High Throughput Screening for Foot and Mouth Disease Virus Antivirals | Potency, µM (doses to about 57.9 µM), without a hit: at the highest dose activity change, negative = inhibition, most hits filed as inhibitors | AID 1159524, 2015 | FMDV antiviral cell-based qHTS | hit rate 1.2% among 410,000; calls by dose curve; tested in HEK293T cells; also: read-out not given here; potency is read from the fitted curve at half-maximal effect; nearly all actives have a fitted effect of over 45% in size
# HCMV inh: qHTS Assay for inhibitors of the human cytomegalovirus (HCMV); HFF cells, HCMV-luciferase reporter, 72 h; active compounds read low; activity change, negative = inhibition, % at 57.5 µM; hit rate 4.5% among 410,000; AID 1259415, 2018; in the data active = activity change below about -60%; inconclusive = no clear call, values can overlap the other calls; inactive = above about -39%
#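 Steps: HFFs plated, 16 h 37C; compounds added; HCMV-luciferase added to MOI 1 PFU/cell; 72 h 37C; OneGlo reagent, 5 min room temperature; luminescence read, normalized to controls.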
# Vaccinia Venus: qHTS for Stage-Specific Inhibitors of Vaccinia Orthopoxvirus: Venus Reporter Primary qHTS; Vaccinia virus Venus reporter expression, fluorescence; Potency, µM (top dose mostly 36.5 µM), inactives show at the top dose activity change, negative = inhibition, hits mostly inhibitors; hit rate 0.46% among 330,000; AID 720580, 2013; calls by dose curve; tested in A549 cells; also: potency is read from the fitted curve at half-maximal effect; nearly all actives have a fitted effect of over 30% in size
# MARV entry inh: qHTS for inhibitors of binding or entry into cells for Marburg Virus | Marburg virus pseudotyped entry inhibition, cell reporter | Potency, µM (top dose mostly 37.8 µM), for inactives: at the top dose activity change, negative = inhibition, usual class: inhibitors | hit rate 1.8% among 300,000; calls by dose curve; tested in HEK293 cells; also: potency is read from the fitted curve at half-maximal effect
# VACV mCherry inh: qHTS for Stage-Specific Inhibitors of Vaccinia Orthopoxvirus: mCherry Reporter Primary qHTS; Potency, µM (highest dose often 36.5 µM), without a hit: top-dose activity change, negative = inhibition, usual class: inhibitors; hit rate 0.63% among 310,000; Vaccinia virus mCherry reporter infection, fluorescence; calls by dose curve; tested in A549 cells; also: potency is read from the fitted curve at half-maximal effect; nearly all actives have a fitted effect of over 35% in size
# Lassa entry inh: qHTS for Inhibitors of binding or entry into cells for Lassa Virus. Lassa virus pseudotype entry inhibition, cell reporter. Potency, µM (titrated, usually from 37.9 µM), without a hit: at the highest dose activity change, negative = inhibition, most hits filed as inhibitors. hit rate 1.2% among 300,000. AID 540256, 2011; calls by dose curve; tested in HEK293 cells; also: potency is read from the fitted curve at half-maximal effect; nearly all actives have a fitted effect of over 50% in size
# * = called active by the depositor; i = inactive; ? = inconclusive; nt = not tested or not shown; ! = a repeat was not active; [ ] = remark or other dose. % is scaled to controls: 0 for no effect and ±100 for the full control effect.
SMILES,FMDV antiviral,HCMV inh,Vaccinia Venus,MARV entry inh,VACV mCherry inh,Lassa entry inh
COc1ccc(C(=O)Nc2ccc3nc(SCC(=O)N(C)c4ccccc4)sc3c2)cc1,35.5µM*,-74.1*,?,?,-18.1%,?
Oc1ccc(C[C@H]2CNC(=S)N2CC2CCCN2C[C@H](Cc2ccccc2)N2C[C@H](Cc3ccc(O)cc3)N(CC3CCCCC3)C2=S)cc1 (some centres not stated),-19.8%,-84.8*,-25.6%,nt,-21.2%,nt
COC(=O)C1=C(C(=O)OC)[C@@H]2N(C)c3ccccc3[C@@]23C[C@@H](C(=O)OC)N(C(=O)NC(C)(C)C)C3=N1,nt,nt,nt,14.5%[14.2 µM],nt,?
CCC(C)Sc1cc(-c2nc3cc(C)ccn3c2NC2CCCCC2)ccc1OC (configuration not stated),?,-83.9*!,?,nt,-34.8%,nt
COc1ccc([C@H]2CC(=O)C=C(c3cccc(C(C)C)c3)C2)cc1OC,25.1µM*,-26.6,?,nt,?,nt
CC(=O)N(Cc1cccnc1)c1nc2c(C)cc(C)cc2s1,4.1%,?,-3.1%,nt,-11.4%,1.4%[46.1 µM]
CCOc1ccc(N(CC(=O)NC2CC3CCC2C3)S(=O)(=O)c2ccccc2)cc1 (configuration not stated),36.5%,-38.8,-19.2%,?,-24.3%,10µM*
CCCN(Cc1ccccc1)C(=S)Nc1ccc(OC(F)F)cc1,70.4%,14.9,-10.1%,?,-19.7%,16.8%
COC(=O)c1ccc(NC(=O)CC2C(=O)N(c3ccc(Cl)cc3)C(=O)N2Cc2ccco2)cc1 (configuration not stated),8.1%,3.8,-11.8%,nt,-8.7%,1.6%[46.1 µM]
Cc1ccc(/C=C/c2onc(C)c2S(=O)(=O)N2CCC(C(=O)N3CCCCC3)CC2)cc1,-22.0%,-38.5,?,nt,-29.3%,nt
Oc1c(Cl)cc(Cl)cc1/C=C/c1ccc2cccc(O)c2n1,-25.0%,-38.2,182.1%,?,2.51µM*,?
O=C(NC1CCCC1)C1CCN(C(=O)NCc2ccccc2)CC1,-22.2%,-62.5*,nt,nt,nt,nt
CCc1ccc(C2CC(c3ccc(C)cc3)Nc3nc(N)nn32)cc1 (configuration not stated),-18.4%,7.6,31.6µM*,2.6%,100µM*,7.2%
CC(/C=N/Nc1nc2ccccc2[nH]1)=C\c1ccccc1,3.3%,-26.2,nt,7.3µM*,nt,?
COc1ccc(N2C(=O)[C@@H]3[C@@H](C2=O)[C@@H]2C=C[C@H]3C23CC3)c(OC)c1,nt,nt,nt,13.6%[46.1 µM],nt,nt
O=C(Nc1ccc(Br)cc1)c1ccc(F)c(S(=O)(=O)N2CCc3ccccc32)c1,?,-92.3*,?,nt,-16.4%,?
Cc1noc(/C=C/c2ccco2)c1S(=O)(=O)N1CCC(C(=O)Nc2ccc(F)cc2F)CC1,?,?,-5.7%,?,-13.5%,-3.2%[46.1 µM]
O=C(Nc1cccc(-c2nc3ccccc3o2)c1)C(F)(F)F,31.6µM*,-103.5*,-19.5%,nt,?,8.9%[46.1 µM]
Cc1nnc(N2CCOCC2)c2nn(-c3ccccc3)c(C)c12,-17.5%,?,-16.0%,-23.9%,-14.1%,?
CN(C)CC(=O)Nc1nc(-c2ccccc2)cs1,28.1%,113.4,-11.1%,14.6%,-4.8%,-17.6%
COc1ccccc1N(CC(=O)N/N=C/c1c(O)ccc2ccccc12)S(C)(=O)=O,-29.6%,-16.7,?,?,11.2µM*,9.2µM*
CCC(=O)NC1=C(Cl)C(=O)C(NC(=O)CC)=C(Cl)C1=O,?,-94.0*,?,nt,-9.3%,nt
COCCNC(=O)CSc1cn(CC(=O)N2CCCCCC2)c2ccccc12,4.3%,49.3,-0.7%,nt,4.9%,-5.4%[46.1 µM]
Cc1ccc(C)c(CN2C(=O)c3ccccc3S(=O)(=O)c3ccc(C(=O)N4CCN(c5ccccc5F)CC4)cc32)c1,4.4%,?,-4.1%,?,-5.6%,-18.8%[46.1 µM]
Nc1ccc(Br)cc1Br,64.7%,-12.4,-9.6%,nt,i,nt
O=C(Nc1cccnc1)c1ccc(Cl)c(S(=O)(=O)N2CCc3ccccc32)c1,-22.1%,?,-6.9%,-11.2%[46.1 µM],i,-2.0%
